The full list was thinned out, with hits kept by preference.
IL1B secr inh: inflammasome signaling inhibition, IL-1 beta readout | actives 4.7% (n = 360,000) | activity change, % at 57.5 µM | AID 743279 | THP-1 LPS/ATP IL-1B secretion, AlphaLISA, 16 h; active compounds read low; in the data active means activity change below about -50%; inconclusive means mostly about -30% to -49%
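THP-1 cells pretreated 1 hr with compounds (up to 57.5 uM final), then stimulated with LPS (250 ng/mL final) plus ATP (1.25 mM final); secreted IL-1B measured by AlphaLISA after 16 hr, decreased signal indicating inhibition.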
HT1080 IDH1KD tx: HT-1080 IDH1 knockdown cell toxicity (counter line) | HT-1080 IDH1 knockdown viability, ATP luminescence, 48 h | Potency, µM (top dose mostly 46.1 µM), without a hit: at the highest dose activity, negative = toxicity, actives largely listed as cytotoxic | actives 2% (n = 360,000) | AID 686971;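 further: potency means the concentration at half of the fitted maximal effect; 0% = DMSO wells and -100% = cell-free medium wells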
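Knockdown cells (IDH1KD HT-1080) received compounds 2 h after plating at 750 cells/well and were kept 48 h at 37 °C in 5% FBS RPMI. A CellTiter-Glo luminescence read gave % activity for curve fitting.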
12-LOX inh: ALOX12 (human) lipoxygenase inhibition | P18054 | purified 12hLO, xylenol orange hydroperoxide absorbance | Potency, µM (top dose mostly 108 µM), inactives show top-dose activity change, negative = inhibition, most hits filed as inhibitors | actives 1.1% (n = 580,000) | AID 1671190; further: potency means the concentration at half of the fitted maximal effect
Target sequence (P18054 whole entry, looked up): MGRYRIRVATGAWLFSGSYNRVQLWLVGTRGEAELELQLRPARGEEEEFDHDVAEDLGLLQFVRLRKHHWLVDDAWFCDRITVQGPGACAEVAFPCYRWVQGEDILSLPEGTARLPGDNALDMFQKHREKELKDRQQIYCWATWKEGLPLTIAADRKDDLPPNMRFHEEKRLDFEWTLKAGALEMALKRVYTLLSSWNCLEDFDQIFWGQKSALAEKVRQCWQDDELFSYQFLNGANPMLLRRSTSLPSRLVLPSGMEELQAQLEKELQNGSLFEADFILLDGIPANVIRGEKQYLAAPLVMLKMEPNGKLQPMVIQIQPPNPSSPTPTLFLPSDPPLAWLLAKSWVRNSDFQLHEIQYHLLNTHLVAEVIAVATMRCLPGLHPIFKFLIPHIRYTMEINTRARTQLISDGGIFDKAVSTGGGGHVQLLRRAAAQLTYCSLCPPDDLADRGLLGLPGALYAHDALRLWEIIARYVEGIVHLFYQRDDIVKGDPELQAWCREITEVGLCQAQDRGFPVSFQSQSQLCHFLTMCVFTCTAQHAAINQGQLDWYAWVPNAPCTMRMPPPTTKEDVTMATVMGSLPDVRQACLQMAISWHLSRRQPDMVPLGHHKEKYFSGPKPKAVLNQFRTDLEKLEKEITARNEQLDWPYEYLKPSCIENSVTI
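Purified human 12hLO (150 nM final) in 25 mM Hepes, 0.01% Triton X-100, pH 7.0 was preincubated 15 min at room temperature with compound. Then 40 uM arachidonic acid was added, 30 min. Hydroperoxide was read by Fe-XO absorbance ratio 573/405 nm.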
HT1080NT lethal: kills 2HG-producing HT-1080-NT fibrosarcoma cells. HT-1080-NT fibrosarcoma viability, CellTiter-Glo ATP luminescence, 48 h. Potency, µM (titrated, usually from 46.1 µM), inactives show top-dose activity, negative = less viability, actives largely listed as cytotoxic. actives 1.6% (n = 360,000). AID 686970;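 further: NT is the 2HG producing partner of a matched IDH1 knockdown line; potency means the concentration at half of the fitted maximal effect; 0% = DMSO-treated cells and -100% = media-only wells without cells; nearly all actives have a fitted effect of over 55% in size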
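A 48-hour cytotoxicity screen used HT-1080-NT cells plated 2 hours before compound delivery. ATP-based CellTiter-Glo luminescence measured viability, normalized to DMSO and no-cell controls.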
DT40 TDP1 CPT: DT40-hTDP1 cell growth loss with CPT; chicken DT40 Tdp1-/-;hTDP1 cells + 20 nM CPT, ATP luminescence, 48 h; AID 686979; Potency, µM (titrated, usually from 46.2 µM), inactives show at the highest dose activity change, negative = growth inhibition, actives largely listed as inhibitors; actives 12% (n = 420,000); further: potency means the concentration at half of the fitted maximal effect; nearly all actives have a fitted effect of over 55% in size
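Cell growth measured by CellTiter-Glo luminescence after a minimum 48 h, 37 C compound exposure with 20 nM CPT in Tdp1-knockout DT40 cells stably expressing hTDP1, seeded 400/well; qHTS titration format.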
DT40 TDP1 no CPT: qHTS for Inhibitors of human tyrosyl-DNA phosphodiesterase 1 (TDP1): qHTS in cells in absence of CPT | DT40 Tdp1-/- hTDP1 cells, no CPT, ATP luminescence, 48 h | Potency, µM (series often up to 46.2 µM), for the others: top-dose activity change, negative = growth inhibition, most hits filed as inhibitors | actives 15% (n = 420,000) | AID 686978, 2013; further: potency means the concentration at half of the fitted maximal effect; nearly all actives have a fitted effect of over 55% in size
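No-CPT arm: Tdp1-/-;hTDP1 DT40 cells (400/well) plus compounds, incubated ≥48 hr at 37 °C. Readout CellTiter-Glo luminescence.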
Starred values were filed as active, the others as inactive; ? = inconclusive; . = not tested or not shown; [ ] = remark or other dose. Unless noted, the call rests on the fitted dose curve; in most records, active means well fitted curve in the direction sought with a large enough effect; inconclusive means small, poorly fitted or top-dose-only effect, or another doubt; inactive means no such curve, though single readings can be large; an effect the other way counts as inactive or inconclusive. Unless noted, on the % scale 0 is the no-effect control and ±100 the full control effect.

SMILES | IL1B secr inh | HT1080 IDH1KD tx | 12-LOX inh | HT1080NT lethal | DT40 TDP1 CPT | DT40 TDP1 no CPT
COc1ccc(C2c3ccc4ccccc4c3Oc3ncn(CCO)c(=N)c32)cc1OC (configuration not stated) | ? | -20% | . | -23% | 23µM* | 21µM*
O=C(NCc1ccccc1)c1ccc(CS(=O)(=O)Cc2ccccc2F)o1 | 25 | 12% | -7% | 16% | -38% | ?
COc1ccc(CCC(=O)NCC(c2ccco2)N2CCc3ccccc32)cc1 (configuration not stated) | -8 | -9% | ? | -14% | 18µM* | 23µM*
COc1ccc2nc3sc(C(=O)NCCc4ccc(Cl)cc4)cc3cc2c1 | . | . | ? | . | 9% | -13%
CCOc1ccc(NC(=O)c2sc3nc(C)nc(N4CCOCC4)c3c2C)cc1 | -53* | -9% | -1% | -10% | -3% | ?
COc1ccc(CN(CC2CCCO2)C(=O)c2cc3sccc3n2C)c(OC)c1 (configuration not stated) | -104* | -25% | -7% | -26% | -9% | ?
COc1ccc(NC(=O)C2CCN(C(=O)c3ncn4c3COC(c3ccccc3)C4)CC2)cc1OC (configuration not stated) | . | . | -3% | . | . | .
O=[N+]([O-])c1ccc(N=Nc2c(Cl)cc(O)cc2Cl)cc1 | ? | 8.2µM* | ? | 6.5µM* | 4.1µM* | 4.6µM*
N#CC(=C(O)COC(=O)CCC1CCCCC1)c1nc2ccccc2[nH]1 | -98* | 17% | -2% | 8% | 5.8µM* | 5.2µM*
c1ccc(-c2nnc3ccc(NC4CCCCC4)nn23)nc1 | . | . | 50%[176 µM] | . | . | .
COc1ccc(CCNC(=O)c2cnc3ccc(C)cn3c2=O)cc1OC | . | . | -20% | . | 21µM* | ?
Cc1nc(N2CCCCC2)n(CC(=O)Nc2ccc(Br)cc2F)c(=O)c1C | . | . | 1% | . | . | .
Cc1ccc(C)c(Cn2c(C(C)NC(=O)c3ccc(F)cc3)nc3ccccc32)c1 (configuration not stated) | . | . | -34% | . | -3% | ?
O=c1[nH]c(SCc2nc3ccccc3n2Cc2ccccc2)nc2ccccc12 | 4 | -15% | -6% | -12% | -26% | -21%
CCOC(=O)C1CCN(c2cc3c(cc2NC(=O)c2ccccc2)n(C)c(=O)n3C)CC1 | 9 | 5% | 9% | -8% | 21µM* | 8.2µM*
COc1ccc(C(CNC(=O)c2oc3ccccc3c2C)N2CCCCC2)cc1 (configuration not stated) | . | . | -10% | . | 16µM* | 23µM*
COc1ccc2c(c1)c(=O)oc1cc(OCC(=O)N3CCCC(C)C3)ccc12 (configuration not stated) | -1 | 0%[9.24 µM] | -17% | -19% | ? | 13µM*
CCCC(CCC)C(=O)Nc1ccc(OC)cc1 | . | . | -22% | . | . | .
O=C(O)C1CCCC[C@H]1C(=O)Nc1ncc([N+](=O)[O-])s1 (some centres not stated) | 37 | 2% | -2% | 1% | 1% | 0%
CC(C)(C)c1cc(NCc2ccccn2)n2ncc(-c3ccccc3)c2n1 | 0 | 21µM* | 5% | ? | 2.6µM* | 4.6µM*
CCOC(=O)[C@]12CCCC=C1N(Cc1cccc3ccccc13)C(=O)[C@H](CC(=O)N1CCC(c3ccccc3)CC1)C2 | -19 | -3% | -16% | 2% | ? | ?
Cc1ccc(-c2cccc(C(=O)NCc3ccccc3)n2)c2ccccc12 | -11 | ? | -6% | ? | ? | ?
COc1ccc(-c2c(C(=O)c3ccccc3)[nH]c(N)c2C(=O)NCCc2c[nH]c3ccccc23)cc1 | . | . | -1% | . | . | .
Cc1ccc(N=Cc2cc(Cl)cc(Cl)c2O)nc1 | 60 | -14% | ? | 0% | ? | -24%
Cc1ccc(-c2cccc(C(=O)NCCc3ccccc3)n2)c2ccccc12 | -14 | -17% | -7% | -26% | 26µM* | 16µM*
SMILES | IL1B secr inh | HT1080 IDH1KD tx | 12-LOX inh | HT1080NT lethal | DT40 TDP1 CPT | DT40 TDP1 no CPT
COCc1nc(C2CC(Nc3ccnc4cc(Cl)ccc34)C2)cc(=O)[nH]1 (configuration not stated) | . | . | 5% | . | . | .
C=CC[C@H](CC(=O)N(CCO)Cc1ccccc1)C(=O)N[C@H](C)COC(=O)[C@@H](CC=C)CC(=O)OC(C)(C)C | -9 | 8% | 0% | 6% | ? | 18µM*
COc1ccc(OC)c(Nc2nc(-c3sc(NC(=O)CC(C)C)nc3C)cs2)c1 | 2 | ? | ? | -16% | 15µM* | 16µM*
O=C1NC(=Nc2ccccc2)S/C1=C\c1cccn1-c1ccccc1 | -5 | ? | ? | ? | 9.2µM* | 21µM*
CC(=O)NCCNc1nc(-c2cccc(NS(C)(=O)=O)c2)nc2ccccc12 | . | . | 2.2µM* | . | ? | -26%
COC(=O)c1ccccc1NC(=O)Nc1ccc2c(c1)OCO2 | -22 | -4% | 9% | 11% | 0% | 6%
CCCCOc1ccc(C(=O)NCCN2CCC(n3c(=O)[nH]c4ccccc43)CC2)cc1 | -17 | 16µM* | ? | ? | ? | ?
Cc1cc(C)c(S(=O)(=O)ON2C(=O)c3ccccc3C2=O)cc1C | -61* | 10µM* | ? | ? | 2.6µM* | 3.3µM*

Screening data from PubChem BioAssay.
